Screen size: about 1,500 compounds; about 890 (59%) were called active.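 Rule for the calls: active = inhibition of the choline-evoked signal at any tested dose together with a fitted dose-response curve; inactive = no inhibition at any dose or no curve.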 The set was probably picked from earlier hits. A selection follows. Where a call stands in place of a potency, no number is given. Potency and affinity values are given separately.
These compounds were tested against High affinity choline transporter 1 (Homo sapiens) (UniProt Q9GZV3) (assay: human choline transporter blockers, potency – cell-based, 5-point CRC, membrane potential dye, dose response (AID 504840)). Settings: HEK293-CHT, choline-induced depolarization, CHT with LV-to-AA double alanine mutation; series mostly up to 37 µM.
Chain of High affinity choline transporter 1 (Homo sapiens) (Q9GZV3 whole entry, looked up): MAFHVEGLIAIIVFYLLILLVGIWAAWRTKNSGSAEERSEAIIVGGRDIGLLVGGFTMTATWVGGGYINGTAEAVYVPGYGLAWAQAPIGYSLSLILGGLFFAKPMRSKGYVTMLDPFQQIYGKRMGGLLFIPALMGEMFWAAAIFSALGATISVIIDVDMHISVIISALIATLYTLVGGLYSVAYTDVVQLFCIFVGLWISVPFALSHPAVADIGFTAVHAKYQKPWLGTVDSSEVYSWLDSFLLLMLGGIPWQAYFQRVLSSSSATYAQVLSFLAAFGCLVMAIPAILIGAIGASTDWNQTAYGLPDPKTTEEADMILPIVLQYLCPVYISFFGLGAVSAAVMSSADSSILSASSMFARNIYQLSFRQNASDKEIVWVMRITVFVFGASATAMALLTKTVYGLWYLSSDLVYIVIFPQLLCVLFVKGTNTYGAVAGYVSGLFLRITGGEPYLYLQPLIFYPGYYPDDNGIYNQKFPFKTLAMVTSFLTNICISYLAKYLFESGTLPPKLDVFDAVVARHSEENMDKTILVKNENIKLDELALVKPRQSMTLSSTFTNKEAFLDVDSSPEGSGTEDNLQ
With `COC(=O)CCCCCCCCCC[N+]1(C)CCCCC1` the outcome was “inactive”. For `O=S(=O)(Nc1nc2ccccc2s1)c1ccc(Br)s1`, the outcome was “inactive”. In the case of `COc1ccc(CN2CCN(CC=C(C)C)C(CCO)C2)cc1Cn1cccn1` (configuration not stated), the outcome is reported as “inactive”. With `O=C(O)c1ccc(-c2nc(-c3ccccc3Cl)cs2)cc1` the outcome was “inactive”. `O=C(O)c1ccc(/C=C2\COc3ccccc3C2=O)cc1` was tested, and the outcome was “inactive”. `Cc1cc(C)c2nc(N3CCCN(C(=O)c4cnccn4)CC3)c(C#N)cc2c1` was tested, and the outcome was “inactive”. With `CN1/C(=C\C=Nc2cc(S(=O)(=O)N3CCOCC3)ccc2N2CCOCC2)C(C)(C)c2ccccc21` the outcome was “inactive”. In the case of `Cc1ccc(Nc2nnc(-c3ccc(N4CCOCC4)c([N+](=O)[O-])c3)c3ccccc23)cc1`, the outcome is reported as “inactive”. For `Cc1ccc(C(=O)N/C(=C\c2cccs2)C(=O)NC2CCCCC2)cc1`, the outcome was “inactive”. `O=C(CSc1nc(C(F)(F)F)cc(=O)[nH]1)Nc1cccc2ccccc12` was tested, and the outcome was “inactive”. In the case of `CCc1nnc(NC(=O)CSc2nnc(-c3ccccc3OC)n2-c2ccccc2)s1`, the outcome is reported as “inactive”. For `Cc1ccc(S(=O)(=O)/N=C(/NC(=S)Nc2c(C)n(C)n(-c3ccccc3)c2=O)c2ccccc2)cc1`, the outcome was “inactive”. `O=C1c2cccc3c(Nc4ccccc4Cl)c([N+](=O)[O-])cc(c23)C(=O)N1CCO` was tested, and the outcome was “inactive”. In the case of `C=Cn1cc[n+](CC(=O)c2ccc(-c3ccccc3)cc2)c1`, the outcome is reported as “inactive”. `COCCNc1nc(-n2nc(C)cc2C)nc2sc3c(c12)CCCC3` was tested, and the outcome was “inactive”. For `CCOC(=O)C(Cc1ccccc1)NC(=O)CCCC(=O)c1ccccc1` (configuration not stated), the outcome was “inactive”. With `Cc1ccc(-c2nn(-c3ccccn3)c(=O)c3ccccc23)cc1` the outcome was “inactive”. `COc1ccc(NC(=O)c2sc(N)nc2-c2ccccc2)cc1` was tested, and the outcome was “inactive”. With `O=C(CCC1CCCN(c2ncccn2)C1)NCc1ccc(F)c(F)c1` (configuration not stated) the outcome was “inactive”. With `Cn1c(CN2CCN(CCO)CC2)c(C#N)c2ccccc21` the outcome was “inactive”. With `S=c1[nH]c2cc(Cl)ccc2s1` the outcome was “inactive”. With `Cc1cc(C)nc(NS(=O)(=O)c2ccc(NC(=O)C3COc4ccccc4O3)cc2)n1` (configuration not stated) the outcome was “inactive”. `CN(Cc1nc(-c2cccnc2)no1)S(=O)(=O)c1ccc(Br)cc1` was tested, and the outcome was “inactive”. In the case of `O=[N+]([O-])c1ccc(SCCc2ccccn2)cc1`, the outcome is reported as “inactive”. `O=C1CSC(=S)N1/N=C/c1c(F)cccc1F` was tested, and the outcome was “inactive”. In the case of `CCc1c(C)nc2ncnn2c1N1CCN(S(=O)(=O)c2ccc(OC)cc2)CC1`, the outcome is reported as “inactive”. For `O=[N+]([O-])c1ccc(N2CCCCC2)nc1`, the outcome was “inactive”. For `c1ccc(-c2ccccc2OCc2nnc3n2CCC3)cc1`, the outcome was “inactive”. In the case of `O=C(NNC(=S)NC1CCCCC1)c1ccccc1O`, the outcome is reported as “inactive”. For `Cc1ccc2c(c1)C1CN(C)CCC1N2C(=O)c1ccccc1NS(=O)(=O)c1cccc(C(F)(F)F)c1` (configuration not stated), the outcome was “inactive”. `CN1CCN(c2ncc(CN3C(=O)c4ccccc4C3=O)s2)CC1` was tested, and the outcome was “inactive”. `CCc1cccc(CC)c1NC(=O)c1cccc(NC(=O)c2ccccc2)c1` was tested, and the outcome was “inactive”. `Cc1cccc(C(=O)Nc2sc(-c3ccccc3)cc2C(=O)O)c1` was tested, and the outcome was “inactive”. For `COc1cc(CCC(=O)OCC(=O)NCc2ccc(Cl)cc2)cc(OC)c1OC`, the outcome was “inactive”. With `Cc1ccccc1C(=O)OC(C)CN1CCN(C)CC1` (configuration not stated) the outcome was “inactive”. For `CC(C)NS(=O)(=O)c1ccc(CCC(=O)N2CCc3ccccc3C2)cc1`, the outcome was “inactive”. In the case of `Cc1ccc(-c2csc(NC(=O)c3ccc(Br)cc3)c2C(=O)O)cc1`, the outcome is reported as “inactive”. `COc1cc(C(=O)Nc2scc(-c3ccc(C)cc3)c2C(=O)O)cc(OC)c1OC` was tested, and the outcome was “inactive”. With `Cc1ccc(-c2csc(NC(=O)c3ccc(F)cc3)c2C(=O)O)cc1` the outcome was “inactive”. `O=C(COC(=O)C1(c2ccccc2F)CCCC1)N1CCN(C(=O)c2ccco2)CC1` was tested, and the outcome was “inactive”. With `CC1CCN(C(=O)CCCOc2cc(=O)n(C)c3ccccc23)CC1` the outcome was “inactive”. In the case of `COc1cc(NC2CCCCC2O)c2nc(-c3ccc(Cl)cc3)ccc2c1` (configuration not stated), the outcome is reported as “inactive”. With `CC1CCCCC1NC(=O)Cn1nc(-c2ccccc2)ccc1=O` (configuration not stated) the outcome was “inactive”. With `Cc1c(NC(=S)NC(=O)c2ccc(-c3ccc(Cl)cc3)o2)cccc1C(=O)O` the outcome was “inactive”. `C/C(=N\NC1=NCCN1)c1ccc(Cl)cc1` was tested, and the outcome was “inactive”. With `CCCCCNC(=O)c1ccc2c(=O)[nH]c3c(C(=O)NCC4CCCO4)sc(=S)n3c2c1` (configuration not stated) the outcome was “inactive”. `CCOCCCn1c(=S)[nH]c2cc(C(=O)N3CCN(C4CCCCC4)CC3)ccc2c1=O` was tested, and the outcome was “inactive”. With `CCOc1cc2[nH]c(=S)n(C(C)C)c(=O)c2cc1OCC` the outcome was “inactive”. With `O=C(N/N=C/c1cn[nH]c1-c1ccc(Cl)cc1)c1ccc([N+](=O)[O-])cc1` the outcome was “inactive”. For `CCOC(=O)C(C)Sc1nnc(NC(=O)c2cccc([N+](=O)[O-])c2C)s1` (configuration not stated), the outcome was “inactive”. With `Cc1ccc(C(=O)NCC(=O)OCC(=O)Nc2ccccc2C#N)s1` the outcome was “inactive”. With `Cc1c(NC(=O)/C=C/c2cn(-c3ccccc3)nc2-c2ccccc2)c(=O)n(-c2ccccc2)n1C` the outcome was “inactive”. For `Cc1cccc(N2CCN(C(=O)COc3cc(=O)n(C)c4ccccc34)CC2)c1C`, the outcome was “inactive”. For `CN(C)CCNC(=O)C(=O)NCC(c1ccc2c(c1)OCO2)N1CCN(c2ccc(F)cc2)CC1` (configuration not stated), the outcome was “inactive”. With `COc1ccccc1C(=O)NC(C)c1cccc2ccccc12` (configuration not stated) the outcome was “inactive”. With `O=S(=O)(Nc1nc2ccccc2s1)c1ccc(Cl)nc1` the outcome was “inactive”. `O=C(NC1CCCCC1)N(Cc1ccccc1)Cc1ccco1` was tested, and the outcome was “inactive”. For `CCN(Cc1ccccc1)S(=O)(=O)c1cc(C(=O)O)ccc1OC`, the outcome was “inactive”. In the case of `CCc1ccc(OCc2n[nH]c(=S)n2Cc2ccccc2)cc1`, the outcome is reported as “inactive”. With `O=C(NNC1=C(C(=O)C(F)(F)F)CCC1)c1ccc(Cl)cc1` the outcome was “inactive”. With `CCc1ccc2c(c1)C1(NN=C(c3ccc(C)cc3)S1)C(=O)N2` (configuration not stated) the outcome was “inactive”. For `CCc1ccc2c(c1)C1(NN=C(c3ccccc3)S1)C(=O)N2` (configuration not stated), the outcome was “inactive”. For `Cc1oc2c(F)c(F)c(F)c(F)c2c1S(=O)(=O)Nc1cccc(C(F)(F)F)c1`, the outcome was “inactive”. For `CC(/C=C1\SC(=S)N(C(C(=O)O)c2ccccc2)C1=O)=C\c1ccccc1` (configuration not stated), the outcome was “inactive”. With `Cc1noc(NS(=O)(=O)c2ccc(NC(=O)c3oc4ccc(Cl)cc4c3C)cc2)c1C` the outcome was “inactive”. In the case of `Nc1c(C(=O)NCCN2CCOCC2)c2nc3ccccc3nc2n1CCc1ccccc1F`, the outcome is reported as “inactive”. In the case of `O=C(Nc1cccc(C(F)(F)F)c1)C1CCN(S(=O)(=O)c2cccnc2)CC1`, the outcome is reported as “inactive”. For `O=C(CSc1ccc2ccccc2c1)Nc1ccncc1`, the outcome was “inactive”. With `CCc1nnc(NC(=O)CSc2ncc(-c3ccccc3)n2C)s1` the outcome was “inactive”. `COc1ccc(Br)cc1C(=O)NC(=S)Nc1ccc(Cl)c(C(=O)O)c1` was tested, and the outcome was “inactive”. With `CC(Oc1ccc(Cl)cc1)C(=O)NNC(=S)NC(=O)c1ccco1` (configuration not stated) the outcome was “inactive”. `O=C(NNC(=S)Nc1ccc(Br)cc1)c1ccccc1Br` was tested, and the outcome was “inactive”. `CCCc1cc(=O)[nH]c(SCc2nc3ccccc3s2)n1` was tested, and the outcome was “inactive”. For `COc1ccccc1-c1coc2cc(O)cc(O)c2c1=O`, the outcome was “inactive”. For `O=C(CCc1ccccc1)c1c(O)cc(O)cc1O`, the outcome was “inactive”. `Cc1cc(S(=O)(=O)NCc2ccncc2)c(C)cc1Br` was tested, and the outcome was “inactive”. `O=C(Nc1ccccc1Cl)c1ccc(S(=O)(=O)NCC2CCCO2)cc1` (configuration not stated) was tested, and the outcome was “inactive”. `COc1ccc(-n2cnnc2SCC(=O)Nc2cc(S(=O)(=O)N3CCCCC3)ccc2C)cc1` was tested, and the outcome was “inactive”. With `Cc1ccccc1CNS(=O)(=O)c1ccc2c(c1)OCCO2` the outcome was “inactive”. In the case of `Cc1ccc(Oc2ccc(S(=O)(=O)NCC(C)(C)N3CCOCC3)cc2)cc1`, the outcome is reported as “inactive”. With `CCC1CCCCN1CCCNC(=O)c1ccc(N2CCOCC2)c(NS(=O)(=O)c2ccc(OC)cc2)c1` (configuration not stated) the outcome was “inactive”. With `CCOC(=O)c1ccc(NS(=O)(=O)c2ccc3c(c2)NC(=O)CCS3)cc1` the outcome was “inactive”. With `Cc1cccc(C(=O)NC(=S)NNC(=O)c2cccs2)c1` the outcome was “inactive”. For `Cc1cccc(C(=O)NNC(=S)NC(=O)c2cccs2)c1`, the outcome was “inactive”. With `Cc1ccccc1C(=O)NNC(=S)NC(=O)c1ccc(Cl)cc1Cl` the outcome was “inactive”. In the case of `Cc1ccccc1C(=O)NNC(=S)NC(=O)COc1ccccc1`, the outcome is reported as “inactive”. `Cc1ccc(C)c(NCC(=O)NNC(=S)Nc2ccccc2)c1` was tested, and the outcome was “inactive”. For `O=C(O)CC(NC(=O)c1sc2ccccc2c1Cl)c1ccc(OC2CCCC2)cc1` (configuration not stated), the outcome was “inactive”. `CC(O)c1cccc(NC(=O)CC(c2ccccc2)c2ccccc2)c1` (configuration not stated) was tested, and the outcome was “inactive”. In the case of `O=C(CC(c1ccccc1)c1ccccc1)Nc1ccncc1`, the outcome is reported as “inactive”. `O=C(O)c1ccc2c(c1)N(Cc1ccc(F)cc1)C(=O)c1ccccc1S2` was tested, and the outcome was “inactive”. For `CC1CCCN(CCCNC(=O)c2ccc3c(c2)N(Cc2ccccc2F)C(=O)c2ccccc2S3(=O)=O)C1` (configuration not stated), the outcome was “inactive”. For `Cc1ccc(C(=O)N/C(=C\C=C\c2ccccc2)C(=O)NCc2ccco2)cc1`, the outcome was “inactive”. With `CC(C)c1ccc(C(C)NC(=O)C2CCCC2)cc1` (configuration not stated) the outcome was “inactive”. `COc1ccccc1C(=O)NC(=S)NNC(=O)c1sc2ccccc2c1Cl` was tested, and the outcome was “inactive”. `O=C(NNC(=S)NC(=O)c1sc2ccccc2c1Cl)c1ccc(Cl)cc1` was tested, and the outcome was “inactive”. For `Cc1onc(-c2ccccc2)c1C(=O)NNC(=S)NC(=O)c1ccc(Br)cc1`, the outcome was “inactive”. `CCCOc1ccc(C(=O)NC(=S)NNC(=O)c2c(-c3ccccc3)noc2C)cc1` was tested, and the outcome was “inactive”. In the case of `CCn1c(=O)n(CC)c2cc(S(=O)(=O)N3CCc4ccccc43)ccc21`, the outcome is reported as “inactive”. With `O=C(NNS(=O)(=O)c1ccccc1[N+](=O)[O-])c1cc2ccccc2cc1O` the outcome was “inactive”. For `C=CCN(CC=C)S(=O)(=O)c1ccc2nc(NC(=O)C3CCCO3)sc2c1` (configuration not stated), the outcome was “inactive”. In the case of `CC(OC(=O)CCN1C(=O)c2cccc([N+](=O)[O-])c2C1=O)C(=O)Nc1cc(Cl)cc(Cl)c1` (configuration not stated), the outcome is reported as “inactive”. `CCOC(=O)c1sc(NC(=O)CSc2nc3c(c(=O)n2-c2ccc(C)cc2)SCC3)c(C(=O)OCC)c1C` was tested, and the outcome was “inactive”. In the case of `CCc1c(C2(O)CCCCC2)[nH]c2cc(C(F)(F)F)ccc12`, the outcome is reported as “inactive”. In the case of `Cc1cc(NS(=O)(=O)c2ccc(NC(=O)/C=C/c3c(F)cccc3Cl)cc2)nc(C)n1`, the outcome is reported as “inactive”. With `Cc1cc(C)cc(NC(=O)c2ccc(N3C(=O)C4CCCCC4C3=O)cc2)c1` (configuration not stated) the outcome was “inactive”. For `Cc1ccc(NC(=O)c2ccc(Cn3cc([N+](=O)[O-])cn3)cc2)c(C)c1`, the outcome was “inactive”.
